# PubChem BioAssay (Tox21)
# Results filed as inconclusive are left out. Activity calls are given as the source filed them. Calls come from the whole dose curve; as a rule, active = well fitted activation curve with a large enough effect in the signal ratio in the repeat runs (not every such curve was filed as active); inconclusive = weak or mixed curves, or effect the other way; inactive = no such curve, though single readings can be large or run the other way; the % refers to the signal ratio.
# Target: Glucocorticoid receptor (Homo sapiens) (UniProt P04150)
# Assay: qHTS assay to identify small molecule agonists of the glucocorticoid receptor (GR) signaling pathway (AID 720691)
# Conditions: GR-bla HeLa, beta-lactamase reporter ratio, 18 h; series mostly up to 62.4 µM; activation: at the top concentration
# From the text: U.S. Tox21 Program National Center for Advancing Translational Sciences [NCATS] NIH Chemical Genomics Center [NCGC] U.S. Environmental Protection Agency [EPA] National Institutes of Environmental Health Sciences [NIEHS] National Toxicology Program [NTP] U.S. Food and Drug Administration [FDA] Tox21 Assay Overview: The Glucocorticoid receptor (GR) is one of the members of the nuclear receptor family of ligand-dependent transcription factors. GR plays a critical role in carbohydrate, protein and lipid metabolisms and programmed cell death. CellSensor GR-bla HeLa cell line (Invitrogen) contains a beta-lactamase reporter gene under the control of the glucocorticoid response element stably integrated into HeLa cells, a cervical cancer cell line that expresses glucocorticoid receptor. The activation of the reporter gene under culture conditions can be detected by fluorescence intensity. This cell line has been used to screen the Tox21 10K compound library and to identify the compounds that activate the GR signaling.
# Tox21 Assay Protocol Summary: The GR-bla HeLa cells were dispensed at 1500 cells/6 ul/well in 1536-well black wall/clear bottom plates using a Multidrop Combi (ThermoFisher Scientific, Waltham, MA) dispenser. After the assay plates were incubated at a 37 C/5% CO2 incubator for 4 hours, 23 nL of compounds dissolved in DMSO, positive controls or DMSO only was transferred to the assay plate by a pintool station (Kalypsys, San Diego, CA). The plates were incubated at 37 C for 18 hours. After 1 uL of LiveBLAzerTM B/G FRET substrate was added using a Flying Reagent Dispenser (Aurora Discovery, San Diego, CA), the plates were incubated at room temperature for 2 hours, and fluorescence intensity was measured by an Envision plate reader (PerkinElmer, Shelton, CT).
# % is set by controls: 0 for no effect and ±100 for the full control effect.
# Sequence of Glucocorticoid receptor (Homo sapiens) (P04150 whole entry, looked up): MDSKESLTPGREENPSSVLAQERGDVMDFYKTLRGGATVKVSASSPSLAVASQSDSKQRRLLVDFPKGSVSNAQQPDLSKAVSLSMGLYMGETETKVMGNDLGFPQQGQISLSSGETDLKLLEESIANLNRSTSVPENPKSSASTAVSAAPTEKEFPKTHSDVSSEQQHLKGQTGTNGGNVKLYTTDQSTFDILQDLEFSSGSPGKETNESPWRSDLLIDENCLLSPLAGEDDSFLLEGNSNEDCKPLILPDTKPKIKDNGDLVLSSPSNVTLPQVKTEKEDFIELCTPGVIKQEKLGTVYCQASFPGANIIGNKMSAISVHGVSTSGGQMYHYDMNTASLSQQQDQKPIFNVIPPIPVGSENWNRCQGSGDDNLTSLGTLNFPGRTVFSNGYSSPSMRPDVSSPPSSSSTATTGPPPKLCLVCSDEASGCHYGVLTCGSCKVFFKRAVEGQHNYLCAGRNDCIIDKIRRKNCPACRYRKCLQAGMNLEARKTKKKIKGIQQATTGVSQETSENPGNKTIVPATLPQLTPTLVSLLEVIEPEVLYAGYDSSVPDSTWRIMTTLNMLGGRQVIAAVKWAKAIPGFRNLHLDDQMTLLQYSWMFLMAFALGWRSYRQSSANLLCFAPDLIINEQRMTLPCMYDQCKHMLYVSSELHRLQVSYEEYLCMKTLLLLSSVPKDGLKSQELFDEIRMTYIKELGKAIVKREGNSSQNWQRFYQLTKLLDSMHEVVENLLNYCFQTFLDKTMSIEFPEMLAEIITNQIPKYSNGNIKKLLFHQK
SMILES,activation,outcome
CCOc1nc(F)cc2nc(S(=O)(=O)Nc3c(Cl)cccc3Cl)nn12,-2.91% (inactive),
O=[N+]([O-])c1cc(C(F)(F)F)cc([N+](=O)[O-])c1Cl,-5.1% [at 79.2 µM] (inactive),
Oc1ccc(Cl)c(Cl)c1Cl,0.592% [at 79.2 µM] (inactive),
Cc1ccc(-c2c(Cl)nc(C#N)n2S(=O)(=O)N(C)C)cc1,-3.47% (inactive),
O=S(=O)(O)C(F)(F)C(F)(F)C(F)(F)C(F)(F)F,-5.57% [at 79.2 µM] (inactive),
ClCCCCBr,-0.613% [at 79.2 µM] (inactive),
CN1C[C@H](CNC(=O)OCc2ccccc2)C[C@@H]2c3cccc4c3c(cn4C)C[C@H]21,-7.41% (inactive),
COc1cc(CC(C)N)cc2c1OCO2 (stereo not given),-0.897% [at 79.2 µM] (inactive),
O=C(O)C(F)(F)C(F)(F)C(F)(F)C(F)(F)C(F)(F)C(F)(F)C(F)(F)C(F)(F)C(F)(F)F,1.17% (inactive),
COc1c(C(C)(C)C)cc([N+](=O)[O-])c(C)c1[N+](=O)[O-],1.72% (inactive),
CCOP(=O)(OCC)O/C(=C/Cl)c1ccc(Cl)cc1Cl,,inactive
O=NN1CCCCCC1,-2.2% (inactive),
CC(C)(CCl)C(=O)Cl,-0.133% (inactive),
O=C(O)COc1ccc(Cl)cc1,0.222% (inactive),
O=C(OC1CCCCC1)c1ccccc1C(=O)OC1CCCCC1,0.971% [at 79.2 µM] (inactive),
CCBr,3.24% [at 79.2 µM] (inactive),
CCOC(=O)CBr,-0.985% [at 79.2 µM] (inactive),
c1ccoc1,-1.31% (inactive),
Brc1ccc(Oc2ccccc2)cc1,,inactive
CCCCC(CC)COP(=O)(Oc1ccccc1)Oc1ccccc1 (stereo not given),-1.53% (inactive),

SMILES,activation,outcome
CCOc1ccc(C(C)(C)COCc2cccc(Oc3ccccc3)c2)cc1,-1.1% (inactive),
ClCC(Br)CBr (stereo not given),-0.0634% (inactive),
CC(=O)[C@H]1CC[C@H]2[C@@H]3CC[C@H]4C[C@](C)(O)CC[C@]4(C)[C@H]3CC[C@]12C,-0.408% (inactive),
NCCCNCCCN,-2.49% [at 79.2 µM] (inactive),
CN(N=O)c1ccc([N+](=O)[O-])cc1,-9.6% (inactive),
CC1CC(CC2CCC(N)C(C)C2)CCC1N (stereo not given),-0.167% [at 79.2 µM] (inactive),
CCC(COC(=O)c1cc(OC)c(OC)c(OC)c1)(c1ccccc1)N(C)C (stereo not given),0.462% (inactive),
C=CC(=O)OC(C)(C)C,-0.117% (inactive),
CN1[C@@H]2CC[C@H]1CC(OC(=O)c1cc(Cl)cc(Cl)c1)C2 (stereo not given in full),0.0349% (inactive),
C=CC(C)=O,-1.34% (inactive),
c1cc2ccc3cccc4ccc(c1)c2c34,-5.78% [at 79.2 µM] (inactive),
c1ccc(CN2CCNCC2)cc1,6.95% [at 213 µM] (inactive),
O=C1C(Cl)C(CCl)CN1c1cccc(C(F)(F)F)c1 (stereo not given),4.66% (inactive),
CCCC(=O)Cl,0.0718% (inactive),
Clc1ccc(C(OCCN2CCCCC2)c2ccccc2)cc1 (stereo not given),-0.512% [at 29.2 µM] (inactive),
C[N+](C)(C)CCCl,1.72% [at 79.2 µM] (inactive),
O=S1(=O)OC(c2cc(Br)c(O)c(Br)c2)(c2cc(Br)c(O)c(Br)c2)c2ccccc21,-1.59% (inactive),
CCCN(CC1CC1)c1c([N+](=O)[O-])cc(C(F)(F)F)cc1[N+](=O)[O-],-3.76% (inactive),
CC(Cl)C(C)Cl (stereo not given),-4.34% (inactive),
Clc1cc(Cl)c(Cl)c(Cl)c1,-4.51% (inactive),
